This is part of a sample that, as a whole, favours compounds with a hit. Of some 83,000 tested, about 20% had one in any assay.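 Cells were grown in 96-well plates and exposed to the test compound at a single concentration for 48 hours; results are reported as percent growth, with values below 10 considered active.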 Activity calls are given as the source filed them.
tested on: SK-OV-3 ovarian; assay: NCI-60 one-dose screen, 48 h (100 = growth as untreated, 0 = no growth, -100 = all killed); details: 10 µM unless noted

| SMILES | growth |
| --- | --- |
| CC1=NN(c2ccccc2Cl)C(=O)/C1=C\c1cn(S(=O)(=O)c2ccc(C)cc2)c2ccccc12 | 105% (inactive) |
| O=c1c(O)cccn1CCCNCCCN(CCCn1cccc(O)c1=O)CCCn1cccc(O)c1=O | 97.3% (inactive) |
| O=C1OCC/C1=C\OCCCO/C=C1\CCOC1=O | 114% (inactive) |
| O=C(Nc1cccc2ccccc12)c1cc2c(cc1Br)OCO2 | 80.9% (inactive) |
| NC(=O)SCC(=O)Nc1ccccc1-c1ccccc1 | 131% (inactive) |
| Cn1[nH]cc(/C=N/C(N)=O)c1=O | 110% (inactive) |
| c1ccc2c(c1)[nH]c1c2cc[n+]2cc3c(cc12)CCCC3 | 23.4% (inactive) |
| CN1CCCC1c1cccnc1 (configuration not stated) | 116% (inactive) |
| Cn1cc(-c2nc(-c3c[nH]c4ncccc34)cs2)c2cccnc21 | 62% (inactive) |
| S=C(c1ccccc1)N1CCN(c2cccc(Cl)c2)CC1 | 103% (inactive) |
| O=C1NC(=O)/C(=C\c2ccccc2)C2=C1CCCC2 | 152% (inactive) |
| C[C@]12CC[C@@H]3c4ccc(O)c([N+](=O)[O-])c4CC[C@H]3[C@@H]1CC[C@@H]2NS(=O)(=O)c1ccc(C(F)(F)F)cc1 | 74.2% (inactive) |
| O=C(Oc1ccc[nH]c1=O)c1cccc(Cl)c1 | 103% (inactive) |
| COc1ccc(Cn2cc3c(c2-c2ccccc2)CCc2cncnc2-3)cc1 | 76.8% (inactive) |
| Cn1cc(-c2csc(-c3cn(C)c4ncccc34)n2)c2cc(Br)cnc21 | 105% (inactive) |
| C[n+]1ccc(Nc2ccc(NC(=O)c3ccc(Nc4cc[n+](C)c5ccc(N)cc45)cc3)cc2)cc1 | 99.1% (inactive) |
| Cc1cc2c(cc1[N+](=O)[O-])NC(CNC(C)C)CC2 (configuration not stated) | 99.7% (inactive) |
| CC(=O)Oc1c(C)c(OC(C)=O)c2c(c1C(C)=O)OC1CC(=O)C(C(C)=O)=C(O)C21C (configuration not stated) | 98.2% (inactive) |
| CCOC(=O)c1c2c(c(C)n1Cc1ccc(OC)cc1)-c1nc(N)ncc1CC2 | 107% (inactive) |

| SMILES | growth |
| --- | --- |
| COc1ccc2nccc(/C=C/c3ccnc4ccc(OC)cc34)c2c1 | 115% (inactive) |
| Cc1cc2cn3c4cccnc4[nH]c(=O)c3c2cc1C | 81% (inactive) |
| COc1ccc2nc(-c3ccc(-n4cncc4-c4ccc(OC)c(N)c4)cc3)sc2c1 | 117% (inactive) |
| COc1cc2c(c(OC)c1OC)CCc1cnoc1-2 | 109% (inactive) |
| C=C(C)[C@H]1CC/C(C)=C/CC[C@]2(C)O[C@H]2CC/C(C=O)=C\C1O (some centres not stated) | 102% (inactive) |
| COc1ccc2c(c1)[nH]c(=O)c1c3cc(OC)c(OC)cc3cn21 | 40.2% (inactive) |
| Nc1nc(Cl)c2[nH]cnc2n1 | 93.2% (inactive) |
| O=C(Nc1ncc([N+](=O)[O-])s1)c1cccc([N+](=O)[O-])c1 | 64.1% (inactive) |
| Cc1ccc([N+](=O)[O-])cc1NC(=O)Nc1cccc(F)c1 | 98.7% (inactive) |
| OC(CCC(O)(c1ccccc1)c1ccccc1)(c1ccccc1)c1ccccc1 | 103% (inactive) |
| COc1ccc(/C(=C2\O[C@@H]([C@H](O)CO)[C@H]3OC(C)(C)O[C@@H]23)c2cc(OC)c(OC)c(OC)c2)cc1O | 106% (inactive) |
| CCC(c1ccccc1)c1noc(CCN(CC)CC)n1 (configuration not stated) | 97% (inactive) |
| O=C(Nc1ccc(Nc2ccncc2)cc1)c1ccc(Nc2ccnc3ccc([N+](=O)[O-])cc23)cc1[N+](=O)[O-] | 82.8% (inactive) |
| CC12CCCCC1C(C(N)=O)C(=O)O2 (configuration not stated) | 107% (inactive) |
| CCOC(=O)c1c2c(c(C)n1Cc1ccccc1)-c1nc(N)ncc1CC2 | 118% (inactive) |
| Nc1ncc(-c2cnn(C3CCNCC3)c2)cc1-c1nc2cc(Cl)ccc2o1 | -81.5% (active) |
| COc1ccc(OC)c2c1[nH]c(=O)c1c3ccccc3cn21 | -86% (active) |
| CCC(CCC(C)C1CCC2C3CC=C4CC(O)CCC4(C)C3CCC12C)C(C)C (configuration not stated) (tested in a mixture with another compound) | 127% (inactive) |
| CCOC(=O)c1c(C)nc(C)c(C(=O)OCC)c1-c1cccnc1 | 99.2% (inactive) |

tested on: IGROV1 ovarian; assay: as above; details: 10 µM unless noted

| SMILES | growth |
| --- | --- |
| NC(=O)SCC(=O)Nc1ccccc1-c1ccccc1 | 133% (inactive) |
| Cn1[nH]cc(/C=N/C(N)=O)c1=O | 124% (inactive) |
| c1ccc2c(c1)[nH]c1c2cc[n+]2cc3c(cc12)CCCC3 | 66.4% (inactive) |
| Cn1cc(-c2nc(-c3c[nH]c4ncccc34)cs2)c2cccnc21 | 61.5% (inactive) |
| S=C(c1ccccc1)N1CCN(c2cccc(Cl)c2)CC1 | 107% (inactive) |
| Cn1cc(-c2csc(-c3cn(C)c4ncccc34)n2)c2cc(Br)cnc21 | 110% (inactive) |
| COc1ccc2nccc(/C=C/c3ccnc4ccc(OC)cc34)c2c1 | 102% (inactive) |
| Cc1cc2cn3c4cccnc4[nH]c(=O)c3c2cc1C | 65% (inactive) |
| COc1ccc2nc(-c3ccc(-n4cncc4-c4ccc(OC)c(N)c4)cc3)sc2c1 | 113% (inactive) |
| COc1ccc2c(c1)[nH]c(=O)c1c3cc(OC)c(OC)cc3cn21 | -9.03% (active) |
| OC(CCC(O)(c1ccccc1)c1ccccc1)(c1ccccc1)c1ccccc1 | 90.7% (inactive) |
| COc1ccc(/C(=C2\O[C@@H]([C@H](O)CO)[C@H]3OC(C)(C)O[C@@H]23)c2cc(OC)c(OC)c(OC)c2)cc1O | 100% (inactive) |
| CC12CCCCC1C(C(N)=O)C(=O)O2 (configuration not stated) | 119% (inactive) |
| COc1ccc(OC)c2c1[nH]c(=O)c1c3ccccc3cn21 | -60.7% (active) |

— PubChem BioAssay (NCI)
